Among all 16,000 compounds or so, about 4,000 (25%) were called active. About 26% were inconclusive and are not listed. These entries were drawn from the full list. A number with no mark means an inactive call. Calls follow the shape of the dose curve; as a rule, active = well fitted curve in the direction sought with a large enough effect; inconclusive = small, poorly fitted or top-dose-only effect, or effect the other way; inactive = no such curve, though single readings can be large or run the other way.
molecular target: Cytochrome P450 2C9 (Homo sapiens) (UniProt P11712); assay: Cytochrome panel assay with activity outcomes; conditions: recombinant CYP, pro-luciferin dealkylation, luminescence, p450-cyp2c9; series mostly up to 57.1 µM; activity, negative = inhibition: at the top concentration
Sequence (P11712 whole entry, looked up): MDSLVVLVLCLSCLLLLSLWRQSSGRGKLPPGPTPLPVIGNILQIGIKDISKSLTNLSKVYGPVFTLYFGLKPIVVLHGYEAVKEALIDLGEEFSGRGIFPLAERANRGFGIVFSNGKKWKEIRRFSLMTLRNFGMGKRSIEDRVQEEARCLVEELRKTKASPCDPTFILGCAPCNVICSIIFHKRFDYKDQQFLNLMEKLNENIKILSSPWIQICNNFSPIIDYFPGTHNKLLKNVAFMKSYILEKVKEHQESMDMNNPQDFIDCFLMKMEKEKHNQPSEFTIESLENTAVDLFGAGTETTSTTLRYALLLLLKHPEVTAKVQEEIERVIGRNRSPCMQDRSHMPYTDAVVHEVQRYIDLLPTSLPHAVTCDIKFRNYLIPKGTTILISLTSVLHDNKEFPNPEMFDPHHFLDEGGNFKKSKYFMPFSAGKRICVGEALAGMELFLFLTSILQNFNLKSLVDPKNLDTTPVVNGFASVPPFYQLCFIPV
% is scaled to controls: 0 for no effect and ±100 for the full control effect.

SMILES	AC50	activity, negative = inhibition
CSC1(SC2=NCCN2)SC2(NCCN2)S1		-10.8% [at 11.4 µM]
CCOC(=O)c1cnn(-c2cc(Oc3ccccc3)ncn2)c1N		-9.04%
C[N+](C)(C)c1ncnc2c1ncn2[C@@H]1CCCCO1		8.84% [at 11.4 µM]
COc1ccc(NC(=O)CCOc2ccccc2)cc1	11.2 µM (active)	
FC(F)(F)c1ccccc1-c1cncnc1NCc1cccs1		-5.24% [at 2.29 µM]
N[C@@H](CSCc1ccccc1)C(=O)O		11.8% [at 11.4 µM]
CN(C)CCCn1c2c3ccccc3ccc2c2oc(=O)c3ccccc3c21		-5.42% [at 11.4 µM]
O=S(=O)(c1ccccc1)N1N=C(c2cccs2)CC1c1ccc(Br)cc1 (stereo not given)	1.41 µM (active)	
CNc1nc(-c2ccccc2C)nc2ccccc12		24.9% [at 2.29 µM]
O=c1c(-c2cccs2)nc2cncnc2n1-c1ccccc1	10 µM (active)	
COc1ccc([N+](=O)[O-])cc1NC(=S)NC(NC(=O)Cc1ccc(OC)c(OC)c1)C(Cl)(Cl)Cl (stereo not given)	1.26 µM (active)	
NCCCCCC(=O)O	inactive	
O=C(NCCOC12CC3CC(CC(C3)C1)C2)c1cccc(Br)c1	14.1 µM (active)	
CC1=NN(c2ccc(S(=O)(=O)O)cc2)C(=O)/C1=C\c1ccc(Cl)cc1		-2.05% [at 11.4 µM]
CCN1CCN(c2nc3c(c(=O)[nH]c(=O)n3C)n2CCCSc2ncccn2)CC1		-17%
Cc1ccc(OCC(=O)Nn2cnc3ccccc32)cc1		-22.6%
Cc1ccc(-n2nc3c(c2NC(=O)c2cccs2)CSC3)cc1	3.55 µM (active)	
O=C1C(=O)N(c2cccc(Cl)c2)C(c2ccccc2[N+](=O)[O-])/C1=C(\O)c1ccccc1 (stereo not given)	2 µM (active)	
N#CC1(Nc2ccc(-c3ccc(NC4(C#N)CCCC4)cc3)cc2)CCCC1		-5.08% [at 11.4 µM]
Cc1ccc(NC(=S)Nc2ccc(Br)cc2)cc1		-21.4%
Cc1ccc(-c2ccc(/C=N\NC(=O)c3cc4c(ccc5ccccc54)o3)o2)cc1[N+](=O)[O-]		-28.8%
Cc1cccc(NC(=O)CSc2nnc(-c3ccco3)c(-c3ccco3)n2)c1C	1.78 µM (active)	

SMILES	AC50	activity, negative = inhibition
c1csc(CNc2ccnc(-c3ccoc3)n2)c1		-25.1% [at 2.29 µM]
O=C(CN1CCN(c2ccc(Cl)cc2)CC1)Nc1ccc(F)c(F)c1	3.55 µM (active)	
O/N=C/c1ccccc1OCc1ccc(Cl)cc1	4.47 µM (active)	
COc1ccc(CNc2ncncc2-c2ccc(N(C)C)cc2)c(OC)c1		-16.8% [at 2.29 µM]
CCOc1ccc(-n2c(SCC(=O)Nc3ccc(OC)cc3OC)nc3c(c2=O)SCC3)cc1	4.47 µM (active)	
CC(C)NC(=O)N1CC[C@@]2(CCCN(C(=O)c3cccn3C)C2)C1		8.02%
COc1cccc(Nc2ncc3nc(CCc4ccccc4)c(=O)n(Cc4cccs4)c3n2)c1		11%
COc1c(N2CCN(C(=S)Nc3ccc(F)cc3)C(C)C2)c(F)cc2c(=O)c(C(=O)O)cn(C3CC3)c12 (stereo not given)		-20.8%
CC(C)n1c(=O)c2c(O)cc(=O)oc2c2ccccc21		-4.52%
Cc1cccc(NC(=O)Cn2cccc2)c1		-26.4%
O=C1C=C(c2cccs2)CC(c2cccs2)C1n1cnc([N+](=O)[O-])c1 (stereo not given)	14.1 µM (active)	
COc1ccc(N(CC(=O)NN=C2CCCC2)S(=O)(=O)c2ccccc2)cc1	10 µM (active)	
COc1cccc(Nc2ncc3nc(-c4ccc(Cl)cc4)c(=O)n(CCC#N)c3n2)c1		3.96%
CCCN(CCC)CCCNC(=O)c1ccc2c(c1)N(CC)C(=O)c1ccccc1S2=O (stereo not given)		-9.06%
CC(=O)OC[C@H]1O[C@@H](O/N=C(\C)CCN2CCCc3nc(C)c(C)cc32)[C@H](OC(C)=O)[C@@H](OC(C)=O)[C@H]1OC(C)=O		18.1% [at 11.4 µM]
O=C(/C=C/c1ccc(Cl)cc1)Nc1ccc(N2CCCCC2)cc1		-9.43%
CSc1c(-c2ccccc2)nc2ccccc2c1C(=O)O		-28.5%
COc1ncc2nc(-c3cc(F)cc(F)c3)c(=O)n(CCC#N)c2n1		-11.8%
O=c1[nH]c2cc(Cl)ccc2c(O)c1-c1ccc(Oc2ccccc2)cc1	12.6 µM (active)	
CN1CCN(CCCNC(=O)c2ccc(CSCc3cccc(Cl)c3)o2)CC1		-28.9%
COc1cccc(/C=N/n2nnc3c(cnn3-c3ccccc3)c2=O)c1		1.29%
Cc1nc2nc(C)c(CCC(=O)NCCCN3CCN(c4cccc(Cl)c4)CC3)c(C)n2n1		-19.6%

SMILES	AC50	activity, negative = inhibition
Cc1ccc(NC(=O)Nc2nc(-c3ccc(C)s3)cs2)cc1	3.55 µM (active)	
Cc1ccc(/C(O)=C2/C(=O)C(=O)N(CCCn3ccnc3)C2c2ccccn2)cc1 (stereo not given)	4.47 µM (active)	
C=CCn1c(Cc2c[nH]c3ccccc23)nnc1SCC(=O)NCc1ccccc1	14.1 µM (active)	
Cc1n[nH]c(=S)n1/N=C/c1ccc(Br)o1	inactive	
CN(C)Cc1ccccc1-c1nc(N2CCOCC2)c2ccccc2n1		5.66% [at 2.29 µM]
COc1ccccc1-c1ccc2ncnc(NCc3cnc(C)cn3)c2c1		-18.5% [at 2.29 µM]
CS(=O)(=O)Nc1ccc(S(=O)(=O)N2CCOCC2)cc1		-26.6%
Cc1ccccc1[C@@H](OCCN(C)C)c1ccccc1		-17.5%
CS(=O)(=O)Nc1cccc(-c2ccc3ncnc(Nc4ccc(F)cc4)c3c2)c1		-7.12% [at 2.29 µM]
COc1ccc(-c2nnn(CC(=O)NCCc3c[nH]c4ccccc34)n2)cc1OC	4.47 µM (active)	
CN(Cc1ccccc1)c1nc(-c2ccc([N+](=O)[O-])cc2)nc2ccccc12	0.501 µM (active)	
S=c1[nH]nc(CCc2ccccc2)n1Cc1ccccc1	7.94 µM (active)	
NCC[C@H](O)C(=O)N[C@H]1C[C@@H](N)[C@@H](O[C@H]2O[C@@H](CN)[C@@H](O)[C@@H](O)[C@@H]2O)[C@@H](O)[C@@H]1O[C@H]1O[C@@H](CO)[C@@H](O)[C@@H](N)[C@@H]1O		3.41% [at 25.6 µM]
COc1ccc(C(=O)N2CCC3(CCCN(CC(C)C)C3)CC2)cc1		6.29%
Cc1nn(-c2ccc(F)cc2)c(C)c1NS(=O)(=O)c1ccc2ccccc2c1	12.6 µM (active)	
COc1ccc(NS(=O)(=O)c2ccc(I)cc2)cc1N1CCN(C)CC1		-14%
O=C1[C@@H]2C=CC=CC2=NC(=S)N1CCN1CCC(=C(c2ccc(F)cc2)c2ccc(F)cc2)CC1	31.6 µM (active)	
O=C(NNS(=O)(=O)c1ccc(Cl)cc1)C1CCN(Cc2ccccc2)CC1		-17.3%
CCCCNC(=O)C(=O)c1ccccc1NC(C)=O		16.8%
COc1cccc(Cn2c(=O)c(CCc3ccccc3)nc3cnc(N(C)C)nc32)c1	10 µM (active)	
COc1ccc(CNc2ncnc3ccc(-c4cccnc4)cc23)c(OC)c1		-24.5% [at 2.29 µM]

Reference: PubChem BioAssay AID1851 (National Center for Advancing Translational Sciences (NCATS), 2009)
